Reference: PubChem BioAssay AID463173 (ICCB-Longwood Screening Facility, Harvard Medical School, 2010)
Hit rate of the full screen: of about 52,000 compounds, about 4,300 (8.3%) were called active. Cut-off read from the data, not from the text of the source: active = survival mostly below about 52% (no sharp cut-off); inactive = mostly above about 56%. The list comes from a sample in which actives are over-represented; it also holds similar structures and randomly drawn compounds.

These compounds were tested on DeltatarO mutant (assay: growth inhibition of S. aureus wild type versus tarO mutant, primary screen, teichoic acid synthesis inhibitors, RN4220, OD600 (AID 463173)). Details: OD600, 18 h, hits give low values, screened at 18.75 µg/mL (by protocol).
`Cc1ccc(C(=O)NCCSc2c(C)[nH]c3ccccc23)cc1C` was tested, and the survival was 55% (inactive). `Brc1ccc(-c2cc3c(N4CCN(c5ccccc5)CC4)nccn3n2)cc1` was tested, and the survival was 194% (inactive). `COc1ccc(CC(=O)N(Cc2nc(-c3ccc(C)cc3)no2)C(C)C)cc1` was tested, and the survival was 31% (active). With `Cc1c(C(=O)Nc2ccccc2Cl)sc2ncnc(N(C)C3CCCCC3)c12` the survival was 92% (inactive). In the case of `Cc1c(NC(=O)c2cc(-c3ccc(O)cc3)on2)c(=O)n(-c2ccccc2)n1C`, the survival is reported as 169% (inactive). `O=C(COc1ccccc1F)Nc1ccc(Cl)c(-c2nc3ccccc3[nH]2)c1` was tested, and the survival was 33% (active). With `Cc1nn(C)c(C)c1CCNC(=O)Nc1ccccc1C(F)(F)F` the survival was 6% (active). `Cc1nc(C)c(-c2csc(NCc3ccccc3)n2)s1` was tested, and the survival was 65% (active). `COc1ccc(-c2nc(CSc3nncn4c3cc3oc(C)cc34)c(C)o2)cc1` was tested, and the survival was 56% (inactive). `CCN(CC)C(=O)c1c(NC(=O)c2cccc(C)c2)sc2c1CCC(C)C2` (stereo not given) was tested, and the survival was -1% (active). For `Cc1cccc(-c2noc(CSc3nc(-c4ccc(F)cc4)cc(=O)[nH]3)n2)c1`, the survival was 83% (inactive). With `CC(C)(C)C1CCc2c(sc(NC(=O)c3ccccc3F)c2C(=O)N2CCCCC2)C1` (stereo not given) the survival was -5% (active). For `Cc1cc(N2CCN(C)CC2)nc2ccc(NC(=O)Nc3ccc(Cl)cc3)cc12`, the survival was 72% (inactive). In the case of `CCc1ccccc1N=C1SCC(=O)N1C`, the survival is reported as 88% (inactive). For `COc1ccc(-c2nnc3n2N(C(C)=O)C(c2ccc(Cl)c(Cl)c2)=C(C(C)=O)S3)cc1`, the survival was 20% (active). In the case of `CCn1cc(C(=O)NCCCOC)c(=O)c2cc(S(=O)(=O)N3CCc4ccccc4C3)ccc21`, the survival is reported as 92% (inactive). For `CCCCN(CCCC)CC(O)Cn1cc(/C=C/C(=O)c2ccccc2)c2ccccc21` (stereo not given), the survival was 5% (active). In the case of `COc1cc2c(cc1NC(=O)COc1cc(C)ccc1C)oc1ccccc12`, the survival is reported as 79% (inactive). `COc1cccc(NC(=O)C2CCCN2S(=O)(=O)c2ccc3c(c2)n(C)c(=O)c(=O)n3C)c1` (stereo not given) was tested, and the survival was 87% (inactive). For `CCOC(=O)C1CCN(c2c(C(=O)c3ccc(OC)cc3)cnc3ccccc23)CC1`, the survival was 125% (inactive). For `O=C(c1ccccc1)N(C(=O)c1ccccc1)c1ccccn1`, the survival was 71% (inactive). `CCCc1nn2c(=O)cc(COC(=O)c3cccc(NC(=O)CCc4ccccc4)c3)nc2s1` was tested, and the survival was 131% (inactive). With `CCOc1ccc(CNC(=O)CCC(=O)N2Cc3ccccc3Oc3ncccc32)cc1` the survival was 32% (active). For `CCOC(=O)c1ccc(-n2c(C)nc3c(cnn3-c3ccc(Cl)cc3)c2=O)cc1`, the survival was 67% (inactive). In the case of `CCN(CC)S(=O)(=O)c1ccc(NC(=O)CN(c2ccccc2)S(=O)(=O)N(C)C)cc1`, the survival is reported as 69% (inactive). For `Cc1cccc(N2CCN(c3ncnc4onc(C)c34)CC2C)c1` (stereo not given), the survival was 77% (inactive). In the case of `Cc1ccc(CNC(=O)C(=O)NCC(c2ccco2)S(=O)(=O)c2cccs2)cc1` (stereo not given), the survival is reported as 101% (inactive). For `CCOCCc1nn2c(=O)cc(COC(=O)c3ccc(NC(=O)C(C)(C)C)cc3)nc2s1`, the survival was 83% (inactive). With `CCOC(=O)c1ccccc1NC(=O)CN1C(=O)CC(c2ccco2)Sc2ccccc21` (stereo not given) the survival was 72% (inactive). With `Cc1cccc(Cn2c(SCc3ccc(C(=O)NC4CCCC4)cc3)nc3ccncc32)c1` the survival was 54% (active). `COc1ccc(Cl)cc1NC(=O)C(C)n1nnc2sc3c(c2c1=O)CCCC3` (stereo not given) was tested, and the survival was 78% (inactive). With `Cc1ccc(CCNC(=O)CSCc2nc(-c3ccc(C)cc3)oc2C)cc1` the survival was 26% (active). With `Cc1nc(N2CCCC2)c2c(C(=O)Nc3ccc(C)c(Cl)c3)c(C)oc2n1` the survival was 124% (inactive). For `Cn1c(SCc2ccc(F)cc2)nc2ccc(C(=O)NCc3ccc(Cl)cc3)cc21`, the survival was 50% (inactive). `CCCCN(CC)CCCNC(=O)c1cn(C)c(=O)c2c1c1ccccc1n2C` was tested, and the survival was 139% (inactive). In the case of `O=C(Nc1ccccc1C(F)(F)F)c1ccc2oc(=O)c(S(=O)(=O)c3ccc(F)cc3)cc2c1`, the survival is reported as 89% (inactive). In the case of `Cc1ccc(NC(=O)Cn2nc(N3CCN(c4ccccc4)CC3)ccc2=O)cc1F`, the survival is reported as 83% (inactive). In the case of `CCCOc1ccc(C(=O)NCC2OCCc3ccccc32)cc1` (stereo not given), the survival is reported as 49% (inactive). For `CNC(=O)C1CCC(Cn2c(=O)c3sccc3n(CC(=O)Nc3ccc(C)c(C)c3)c2=O)CC1` (stereo not given), the survival was 70% (inactive). `Cc1ccc(C)c(CSc2cn(CCNC(=O)c3ccccc3F)c3ccccc23)c1` was tested, and the survival was 35% (active). `CC(C)NC(=O)CSc1nc2ccccc2[nH]1` was tested, and the survival was 60% (inactive). For `COc1cc(/C=C/c2nc(C#N)c(N3CCCCC3)o2)cc(OC)c1OC`, the survival was 89% (inactive). In the case of `Cc1cn(C)c(CC(=O)N2CCN(c3ccccc3F)CC2)c1C(=O)O`, the survival is reported as 89% (inactive). In the case of `Cc1ccc(/C=C(\C#N)C(=O)NC2CCCCCC2)o1`, the survival is reported as 92% (inactive). With `CCc1cccc(C)c1NS(=O)(=O)c1c(C(=O)N2CCCCCC2)c(C)n(C)c1C` the survival was 101% (inactive). `O=C(Nc1ccccc1C(F)(F)F)c1ccncc1` was tested, and the survival was 91% (inactive). With `Cc1ccccc1CSc1cn(CC(=O)N2CCCC2)c2ccccc12` the survival was 58% (inactive). For `CC(C)Oc1ccc(C(=O)N(Cc2ccco2)Cc2cccs2)cc1`, the survival was 36% (active). With `COc1ccc(-n2c(SCc3ccccc3F)nc3c([nH]c4ccccc43)c2=O)cc1OC` the survival was 68% (inactive). For `Cc1ccccc1OCC(=O)Nc1ccc2[nH]c(=O)sc2c1`, the survival was 133% (inactive). In the case of `Cc1oc2cc3oc(=O)c(CC(=O)NCc4ccccc4)c(C)c3cc2c1C`, the survival is reported as 73% (inactive). `Cc1ccc(S(=O)(=O)C(CNS(=O)(=O)c2cc(F)ccc2F)c2cccs2)cc1` (stereo not given) was tested, and the survival was 64% (inactive). With `Cc1ccc(-c2cc(C(F)F)n3ncc(C(=O)Nc4cn(C)nc4C)c3n2)cc1` the survival was 89% (inactive). With `Cc1ccccc1NC(=O)Nc1cccs1` the survival was 94% (inactive). With `Cc1ccc2[nH]cc(C(c3ccccc3)c3ccc(C)s3)c2c1` (stereo not given) the survival was 25% (active). `Cc1ccc(S(=O)(=O)N2CC=C(c3c(C)n(CC(=O)N4CCCC4)c4ccccc34)CC2)cc1C` was tested, and the survival was 72% (inactive). For `CCOC(=O)c1ccccc1NC(=O)Cn1c(=O)n(-c2cccc(C)c2)c(=O)c2c1c1cc(C)ccc1n2C`, the survival was 68% (inactive). With `O=C(Nc1ccc2nc(SCC(=O)N3CCCC3)sc2c1)c1ccc(Br)cc1` the survival was 92% (inactive). `CC(C)(C)NC(=O)CSc1nnc(-c2cccs2)o1` was tested, and the survival was 102% (inactive). For `CCCCOc1ccc(CNC(=O)CCCN2C(=O)CSc3c2c(C)nn3-c2ccccc2)cc1`, the survival was 72% (inactive). For `CCc1ccc2oc(-c3cccc(NC(=O)COc4ccccc4Cl)c3)nc2c1`, the survival was 57% (inactive). `Cc1ccc(-c2cc(C(F)(F)F)n3nc(C(=O)Nc4ccc(Cl)cc4Cl)cc3n2)cc1` was tested, and the survival was 81% (inactive). In the case of `Cc1[nH]c2ccccc2c1Cc1nnc(SCC(N)=O)n1Cc1ccco1`, the survival is reported as 99% (inactive). In the case of `N#CC1=C(N)OC2=C(CCc3ccccc32)C1c1ccccc1` (stereo not given), the survival is reported as 2% (active). With `CCOc1ccc(C=Nc2ccc3c(c2)ncn3C)cc1` the survival was 96% (inactive). In the case of `CCc1ccc(C(=O)COC(=O)C(NC(=O)C2CCC(C)CC2)C(C)C)cc1` (stereo not given), the survival is reported as 72% (inactive). `O=C(CC1(O)C(=O)N(CCc2ccccc2)c2ccc(Br)cc21)c1ccccc1` (stereo not given) was tested, and the survival was 25% (active). For `COc1ccc(C2(CNC(=O)C(=O)Nc3cccc(C(F)(F)F)c3)CCCC2)cc1OC`, the survival was 102% (inactive). With `COc1cccc(Cc2nc3ccccc3nc2SCC(=O)Nc2cccc(C)c2)c1` the survival was 94% (inactive). With `CCC(=O)N1c2ccccc2CC1C(=O)NCCc1ccccc1C` (stereo not given) the survival was 71% (inactive). For `CCN(CCCNC(=O)c1cc2c(=O)n(CC)c3ccccc3c2s1)c1ccccc1`, the survival was 47% (active). `Cc1ccc(-c2nnc(Nc3cccc(Cl)c3)c3ccccc23)cc1S(=O)(=O)N1CCCCC1` was tested, and the survival was 65% (inactive). In the case of `Cc1ccc2[nH]c(=O)c3cc(C(=O)NCCc4ccc(Cl)cc4)sc3c2c1`, the survival is reported as 74% (inactive). In the case of `Cc1cccc(OCCSc2nc3ccc(NC(=O)COc4ccccc4)cc3s2)c1`, the survival is reported as 78% (inactive). `COc1ccc(OC)c(NS(=O)(=O)c2ccc(Br)s2)c1` was tested, and the survival was 37% (active). With `Cc1cccc(-c2nnc(N(C(=O)C3CCC3)C(C)C)s2)c1` the survival was 113% (inactive). `COc1ccc(S(=O)(=O)c2c(SC)nn(Cc3ccccc3C)c2NC(C)=O)cc1` was tested, and the survival was 55% (inactive). In the case of `Cc1cccc(Cn2cc(S(=O)(=O)c3ccccc3)c(=O)c3cc(F)c(N4CCOCC4)cc32)c1`, the survival is reported as 72% (inactive). With `Cc1ccc2nc(NC(=O)CSc3[nH]c(=O)ncc3C)sc2c1` the survival was 102% (inactive). `Cc1ccc(C)c(NC(=O)C(c2ccccc2)N2Cc3ccccc3C2=O)c1` (stereo not given) was tested, and the survival was 117% (inactive). In the case of `CCOC(=O)c1sc2cccc(F)c2c1S(=O)(=O)N1CCN(c2cccc(Cl)c2)CC1`, the survival is reported as 102% (inactive). `CC(C)(C)C(=O)CSc1nc2ccsc2c(=O)n1Cc1ccccc1Cl` was tested, and the survival was 77% (inactive). With `Cc1ccc(CN2CCC(CNc3ncnc4onc(-c5ccc(F)cc5)c34)CC2)cc1` the survival was -2% (active). With `COc1ccccc1NC(=O)c1cc(C2CC2)nc2c1c(C)nn2-c1ccc(C)cc1` the survival was 98% (inactive). `CCc1ccc(-n2nc(CO)c(C(=O)NCc3cccnc3)n2)cc1` was tested, and the survival was 51% (inactive). In the case of `Cc1cccc(NC(=O)Nc2cccs2)c1C`, the survival is reported as 93% (inactive). In the case of `Clc1cccc(CNNc2nc(N3CCCCC3)nc(N3CCCCC3)n2)c1`, the survival is reported as 98% (inactive). In the case of `COc1cccc(COC(=O)c2nn(-c3ccccc3)nc2N)c1`, the survival is reported as 15% (active). With `Cc1ccccc1Nc1c(-c2ccc(Cl)s2)nc2c(C)cccn12` the survival was 69% (inactive). With `COc1cccc(-c2nnc(-c3ccccc3NC(=O)c3ccc(F)cc3F)o2)c1` the survival was 78% (inactive). `O=C1C2C3c4ccccc4C(c4ccccc43)C2C(=O)N1CN1CCOCC1` (stereo not given) was tested, and the survival was 78% (inactive). In the case of `O=C(c1cc(=O)c2cc(Cl)ccc2o1)N(Cc1ccccc1)C1CCS(=O)(=O)C1` (stereo not given), the survival is reported as 51% (inactive). `CCC(CC)c1nn2c(=O)cc(COc3ccc(NC(=O)c4cccc(Cl)c4)cc3)nc2s1` was tested, and the survival was 79% (inactive). With `O=c1c2oc3ccccc3c2n(Cc2ccccc2Cl)c(=O)n1Cc1ccc2c(c1)OCO2` the survival was 65% (inactive). With `CCn1c(=O)c2cc(C(=O)NCCCOC)sc2c2ccccc21` the survival was 103% (inactive).
